Compound activity: PubChem BioAssay, National Center for Advancing Translational Sciences (NCATS)
Shown are actives, neighbours in structure and some others; about 19% of the full set was active somewhere.
HT1080NT lethal – kills 2HG-producing HT-1080-NT fibrosarcoma cells | Potency, µM (series often up to 46.1 µM), for inactives: at the top dose activity, negative = less viability, actives largely listed as cytotoxic | 360,000 tested, 1.6% active | AID 686970 | HT-1080-NT fibrosarcoma viability, CellTiter-Glo ATP luminescence, 48 h;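 further: NT is the 2HG producing partner of a matched IDH1 knockdown line; potency means the concentration at half of the fitted maximal effect; 0% = DMSO-treated cells and -100% = media-only wells without cells; nearly all actives have a fitted effect of over 55% in size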
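Viability of the 2HG-overproducing fibrosarcoma line after 48 hours of compound exposure at 37 degrees C was determined by luminescence with CellTiter-Glo, and concentration-effect curves were then fitted and categorized.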
DT40 TDP1 no CPT – qHTS for Inhibitors of human tyrosyl-DNA phosphodiesterase 1 (TDP1): qHTS in cells in absence of CPT; DT40 Tdp1-/- hTDP1 cells, no CPT, ATP luminescence, 48 h; Potency, µM (top dose mostly 46.2 µM), for the others: at the top dose activity change, negative = growth inhibition, most hits filed as inhibitors; 420,000 tested, 15% active; AID 686978, 2013; further: potency means the concentration at half of the fitted maximal effect; nearly all actives have a fitted effect of over 55% in size
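No-CPT arm: Tdp1-/-;hTDP1 DT40 cells (400/well) plus compounds, incubated ≥48 hr at 37 °C. Readout CellTiter-Glo luminescence.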
HT1080 IDH1KD tx – HT-1080 IDH1 knockdown cell toxicity (counter line). HT-1080 IDH1 knockdown viability, ATP luminescence, 48 h. AID 686971. 360,000 tested, 2% active. Potency, µM (series often up to 46.1 µM), inactives show at the top dose activity, negative = toxicity, hits mostly cytotoxic;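 further: potency means the concentration at half of the fitted maximal effect; 0% = DMSO wells and -100% = cell-free medium wells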
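Cytotoxicity counter-line: IDH1KD HT-1080, 48 h, CellTiter-Glo. Curves classed by r2, magnitude and activity.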
DT40 TDP1 CPT – growth inhibition of DT40 Tdp1-/-;hTDP1 cells with camptothecin (screen for TDP1 inhibitors) | 420,000 tested, 12% active | Potency, µM (doses to about 46.2 µM), for the others: at the highest dose activity change, negative = growth inhibition, hits mostly inhibitors | chicken DT40 Tdp1-/-;hTDP1 cells + 20 nM CPT, ATP luminescence, 48 h; further: potency means the concentration at half of the fitted maximal effect; nearly all actives have a fitted effect of over 55% in size
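Chicken DT40 Tdp1-/- cells complemented with human TDP1, 400 cells/well, exposed to compounds plus 20 nM camptothecin for at least 48 h at 37 C; viability read as ATP content by CellTiter-Glo luminescence.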
IL-1B inflam inh – blocks inflammasome-driven IL-1 beta release; THP-1 LPS/ATP IL-1B secretion, AlphaLISA, 16 h; stronger effect = lower value; activity change, % at 57.5 µM; 360,000 tested, 4.7% active; AID 743279; in the data active means activity change below about -50%; inconclusive means mostly about -30% to -49%
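Secreted IL-1B measured by AlphaLISA bead assay after 16 h compound exposure of THP-1 cells; compounds (final up to 57.5 uM) added 1 h before LPS (250 ng/mL) and ATP (1.25 mM) stimulation; lower signal means less secretion.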
Active calls of the source: *; i = inactive; ? = inconclusive; / = no result shown; ! = not active in a repeat; [ ] = another dose, or the depositor's remark. Unless noted, the call rests on the fitted dose curve; in most records, active means well fitted curve in the direction sought with a large enough effect; inconclusive means small, poorly fitted or top-dose-only effect, or another doubt; inactive means no such curve, though single readings can be large; an effect the other way counts as inactive or inconclusive. Unless noted, on the % scale 0 is the no-effect control and ±100 the full control effect.

SMILES	HT1080NT lethal	DT40 TDP1 no CPT	HT1080 IDH1KD tx	DT40 TDP1 CPT	IL-1B inflam inh
COc1ccc(/C=N/NC(=O)c2ccc3c(c2)NC(=O)C(C)(C)O3)cc1OC	-1.8%	?	1.7%	-1.8%	1.5
Cc1cccc(-n2c(O)c(C=Nc3ccc4c(c3)OCO4)c3ccccc3c2=O)n1	-0.2%	?	6.2%	?	?
COC(=O)c1ccccc1NC(=O)COC(=O)c1ccccc1N=Nc1ccc(N(C)C)cc1	-2.2%	16.4µM*	-4.7%	16.4µM*	0.0
CN1CCN(C(c2ccc(C(F)(F)F)cc2)c2ccc3cccnc3c2O)CC1 (centres undefined)	-21.3%	8.2µM*	?	8.2µM*	-85.0*
CCN1CCN(C(=O)C2CCCN(c3ncnc4c3nc3n4CCCCC3)C2)CC1 (centres undefined)	8.6%	1.0%	13.2%	4.2%	32.4
Oc1cc2c(cc1O)C(c1ccccc1)CNCC2 (centres undefined)	-29.8%	25.9µM*!	-22.6%	?	-1.6
CN(C)c1nc(Nc2ccc(F)cc2)nc(Oc2ccc(F)cc2)n1	-16.2%	?	-17.4%	?	11.5
CCCC[C@H]1COCCS(=O)(=O)N1Cc1cccc(F)c1	2.1%	12.6µM*!	-3.9%	?	2.7
CCOc1cc(C(=O)NC)cc(Br)c1OC	11.4%	-10.5%	-7.8%	19.8%	17.2
COc1nc(C#N)nc(N2CCCC2)n1	/	15.8µM*	/	?	/
CCCCC(O)(c1ccccc1)C(CN1CCOCC1)c1ccccc1 (centres undefined)	-5.9%	?	-7.4%	23.1µM*	-5.1
O=C1C2C3C=CC(C3=C3CCCCC3)C2C(=O)N1c1ccccc1 (centres undefined)	23.2%	13µM*	23.6%	?	-17.4
COc1cccc2nc3cc(C)c(C)cc3nc12	18.4µM*	18.4µM*	8.2µM*	13µM*	-3.9
COC(=O)CC1(C(=O)OC)Oc2ccc(Br)cc2C(=O)N1c1ccc(Br)cc1Cl (centres undefined)	14.6µM*	4.11µM*	14.6µM*	5.8µM*	-28.4
O=C(Cc1csc(Nc2nc(=S)[nH]c3ccccc23)n1)N1CCN(c2cccc(C(F)(F)F)c2)CC1	-9.7%	16.4µM*	-1.0%	?	40.6
CCOC(=O)N1CCC(NC(=O)C2CCCN(c3nc4ccccc4o3)C2)CC1 (centres undefined)	-3.9%[9.24 µM]	-18.0%	-3.5%	-9.3%	-4.7
CC(C)(C)OC(=O)C[C@@H]1C/C=C\C[C@H](CC(=O)N[C@H](CO)Cc2ccccc2)C(=O)N[C@@H](Cc2ccccc2)COC1=O	-0.3%	?	0.9%	?	-11.1
CCCCNC(=O)C(NC(=O)c1ccc(C)cc1)C(=O)c1ccccc1 (centres undefined)	14.2%	-25.3%	10.9%	-1.6%	23.2
CC(S(=O)(=O)c1ccccc1)S(=O)(=O)c1ccccc1	-0.2%	-5.9%	4.4%	1.8%	-9.5
O=C(NN=C1CCCC1)c1[nH]c2ccc(Cl)cc2c1-c1ccccc1	?	?	11.6µM*	?	/
COC(=O)c1sccc1NC(=O)c1cccc(F)c1	1.1%	-7.9%	-5.1%	-15.3%	13.8
CCN(C(=O)c1cc(S(=O)(=O)N2CCCC2)cn1C)c1ccc(OC)cc1	/	-26.1%	/	-19.0%	/
O=C(C1=C[C@H](C2CC2)C[C@H](OCc2ccc(CO)cc2)O1)N1CCN(Cc2ccc3c(c2)OCO3)CC1	-3.2%	?	-2.6%	?	0.0
COc1ccc2c(c1)c(=O)c(C(=O)c1ccc(F)cc1)cn2CC(=O)Nc1ccc(F)cc1	-11.2%	?	-4.4%	?	-24.1
CC(C)C(=O)Nc1cccc(NC(=S)NC(=O)c2ccccc2Cl)c1	1.2%	18.4µM*	-11.1%	?	-15.3
SMILES	HT1080NT lethal	DT40 TDP1 no CPT	HT1080 IDH1KD tx	DT40 TDP1 CPT	IL-1B inflam inh
CCN1CCSc2ccc(C(=O)NCc3cccc(F)c3)cc21	0.0%	18.4µM*	2.7%	?	-4.4
Cc1ccc(OCCNC(=O)CCNS(=O)(=O)c2ccc3ccccc3c2)cc1	?	?	-20.1%	?	-0.5
COc1ccc(C2C(=O)N(C3CCCCCC3)CC(=O)N2Cc2ccccc2)cc1 (centres undefined)	/	25.9µM*	/	23.1µM*	/
CCN1CCCc2cc(CN(CCN3CCOCC3)C(=O)Nc3ccc(C)c(C)c3)ccc21	-3.5%	25.9µM*	-17.7%	?	?
Cn1c(=O)c2c(SCc3cccnc3)nc(CC(C)(C)C)nc2n(C)c1=O	-19.1%	18.4µM*	-17.6%	14.6µM*	17.0
COc1ccc2c(COC(=O)CNC(=O)C34CC5CC(CC(C5)C3)C4)cc(=O)oc2c1	3.3%	?	7.6%	-8.4%	24.7
CCOC(=O)C1CCCN(Cc2nc(C3CC3)no2)C1 (centres undefined)	0.8%	-3.4%	21.8%	-10.5%	42.1
Cc1ccc2c(c1)C(=O)C(=O)N2Cc1ccccc1	-12.1%	1.03µM*	10.9%	1.16µM*	46.9
N#Cc1c(NC(=O)c2cc(-n3cnnc3)ccc2Cl)sc2c1CCCC2	?	13µM*	?	20.6µM*	-13.6
Cc1c(Cl)cccc1NC(=O)CCn1c(=O)c2cccn2c2ccccc21	/	16.4µM*	/	?	/
O=C(c1ccc2c(c1)OCCO2)C1CCN(C(=O)Nc2ccc(F)cc2)CC1	-9.4%	18.4µM*	-3.9%	?	14.7
CN(C)c1ccc(CNC(=O)C2CCCN(S(=O)(=O)c3ccc4c(ccn4C)c3)C2)cc1 (centres undefined)	/	20.6µM*	/	16.4µM*	/
CCn1c(C(=O)O)c(CC(=O)Nc2cccc(C(F)(F)F)c2)c2ccccc21	2.6%	7.9%	1.5%	8.2%	38.2
